From PubChem BioAssay (Tox21)
Records with an inconclusive call do not appear. Calls of active or inactive are those of the source. Unless noted, the call rests on the fitted dose curve; in most records, active means well fitted curve in the direction sought with a large enough effect in the repeat runs; inconclusive means weak or mixed curves; inactive means no such curve, though single readings can be large; an effect the other way counts as inactive or inconclusive.

What was measured:
[1] = qHTS assay to identify small molecule agonists of the vitamin D receptor (VDR) signaling pathway - cell viability counter screen (AID 743224); further: series mostly up to about 63 µM; on the % scale 0 is the no-effect control and ±100 the full control effect; nearly all actives have a fitted effect of over 50% in size
How it was run: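 In parallel with the bla FRET readout, cytotoxicity toward VDR-bla cells after 16 h compound exposure was assessed by CellTiter-Glo, with luminescence recorded after a 30 min room-temperature incubation.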

[2] = qHTS assay to identify small molecule antagonists of the vitamin D receptor (VDR) signaling pathway - cell viability counter screen (AID 743225); further: on the % scale 0 is the no-effect control and ±100 the full control effect; nearly all actives have a fitted effect of over 50% in size
How it was run: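 VDR-UAS-bla HEK 293T cells were plated and incubated 4 h at 37C, then dosed with compound plus 3 nM (final) 1-alpha,25-dihydroxyvitamin D3 for 16 h. After the 2 h beta-lactamase read, viability in the same wells was read as CellTiter-Glo luminescence after 30 min at room temperature.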

[3] = qHTS assay to identify small molecule agonists of the NFkB signaling pathway - cell viability counter screen (AID 1159515; calls by dose curve; further: series mostly up to about 61 µM; on the % scale 0 is the no-effect control and ±100 the full control effect; nearly all actives have a fitted effect of over 55% in size)
How it was run: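 Plate 2,000 NFkB-bla ME-180 cells/well; incubate overnight. Add compounds, 5 hr at 37 C. Add FRET substrate, 1.5 hr RT. Add CellTiter-Glo, 30 min RT; read luminescence.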

[4] = qHTS assay to identify small molecule agonists of the endoplasmic reticulum stress response signaling pathway (AID 1159516; active means well fitted activation curve with a large enough effect in the signal ratio in the repeat runs, not every such curve was filed as active; the % refers to the signal ratio; further: on the % scale 0 is the no-effect control and ±100 the full control effect)
How it was run: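 Beta-lactamase expression from the ER stress response element in HeLa reporter cells is quantified with the LiveBLAzer B/G FRET substrate, read at 405 nm excitation after 2 hr at room temperature, following 5 hr compound treatment at 37 C.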

[5] = qHTS assay to identify small molecule antagonists of the retinoid-related orphan receptor gamma (ROR-gamma) signaling pathway - cell viability counter screen (AID 1159520); further: on the % scale 0 is the no-effect control and ±100 the full control effect; nearly all actives have a fitted effect of over 50% in size
How it was run: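 Tet-on ROR gamma CHO cells were given compounds for 2 hr, then doxycycline hyclate at 1 uM final, and incubated 16 hr at 37 C. Viability was measured as ATP content by CellTiter-Glo luminescence.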

[6] = molecular target: Nuclear receptor ROR-gamma (Homo sapiens) (UniProt P51449); assay: qHTS assay to identify small molecule antagonists of the retinoid-related orphan receptor gamma (ROR-gamma) signaling pathway (AID 1159521;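 further: CHO cells with doxycycline inducible ROR-gamma driving an RORE luciferase reporter; top concentration of the series differs between compounds; on the % scale 0 is the no-effect control and ±100 the full control effect; nearly all actives have a fitted effect of over 50% in size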)
How it was run: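 Tet-on ROR-gamma CHO cells with ROR response element-luciferase reporter; compounds added 2 hr before 1 uM doxycycline induction, then 16 hr at 37 C. Antagonism scored as decreased ONE-Glo luminescence.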

[7] = qHTS assay to identify small molecule agonists of the AP-1 signaling pathway - cell viability counter screen (AID 1159525; calls by dose curve; further: nearly all actives have a fitted effect of over 55% in size)
How it was run: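 Same-well cytotoxicity counter screen of the Tox21 10K library in ME-180 cells. The readout is ATP-dependent luminescence after 5 h compound treatment. Data are normalised to DMSO and tetra n-octyl ammonium bromide controls.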

[8] = qHTS assay to identify small molecule agonists of the AP-1 signaling pathway (AID 1159526; calls by dose curve; further: on the % scale 0 is the no-effect control and ±100 the full control effect)
[9] = molecular target: Retinoic acid receptor RXR-alpha (Homo sapiens) (UniProt P19793); assay: qHTS assay to identify small molecule agonists of the RXR signaling pathway (AID 1159527; calls by dose curve; further: on the % scale 0 is the no-effect control and ±100 the full control effect; nearly all actives have a fitted effect of over 35% in size)
How it was run: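 GeneBLAzer RXR-alpha-UAS-bla HEK 293T cells in 2% charcoal-stripped FBS medium were exposed to compounds for 16 hr at 37 C in agonist mode. Beta-lactamase reporter read as 460/530 nm FRET ratio after 2 hr substrate loading.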

[10] = qHTS assay to identify small molecule agonists of the RXR signaling pathway - cell viability counter screen (AID 1159529)
How it was run: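 RXR-alpha-UAS-bla HEK 293T cells in medium with 2% charcoal-stripped FBS were pre-incubated 5 hr, then compound-treated 16 hr at 37 C. Viability was read by CellTiter-Glo luminescence in the same wells as the beta-lactamase assay, with tetraoctyl ammonium bromide as positive control.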

[11] = qHTS assay to identify small molecule antagonists of the retinoid acid receptor (RAR) signaling pathway - cell viability counter screen (AID 1159551); further: on the % scale 0 is the no-effect control and ±100 the full control effect; nearly all actives have a fitted effect of over 35% in size
How it was run: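 Viability of C3RL4 cells is quantified from ATP by luminescence after 6 h treatment at 37 C with compounds and 1 uM retinol.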

[12] = qHTS assay to identify small molecule antagonists of the retinoic acid receptor (RAR) signaling pathway (AID 1159552)
How it was run: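 Retinol signaling pathway inhibitors screened in C3RL4 RARE-luciferase reporter cells seeded overnight at 37 C, then compounds added with 1 uM (final) retinol as pathway substrate. After 6 hr at 37 C, luciferase luminescence read after 30 min at room temperature.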

[13] = qHTS assay to identify small molecule agonists of the retinoic acid receptor (RAR) signaling pathway (AID 1159553); further: potency means the concentration at half of the fitted maximal effect; on activation: on the % scale 0 is the no-effect control and ±100 the full control effect
How it was run: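 Compounds dissolved in DMSO were pinned onto C3RL4 cells seeded the previous day, and plates were held 6 hr at 37 C. RARE-driven luciferase output was then read by luminescence.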

[14] = qHTS assay to identify small molecule antagonists of the estrogen related receptor (ERR) signaling pathway from Tox21 library - cell viability counter screen (AID 1224834); further: on the % scale 0 is the no-effect control and ±100 the full control effect; nearly all actives have a fitted effect of over 30% in size
How it was run: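 In this quantitative HTS format, ERR cells receive compounds in DMSO and are incubated for 17.5 h at 37 C. Live-cell protease activity is then detected with CellTiter-Fluor.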

[15] = molecular target: Luciferin 4-monooxygenase (Photinus pyralis) (UniProt P08659); assay: qHTS assay to identify small molecule inhibitors of firefly luciferase (AID 1224835); further: series mostly up to about 120 µM; on the % scale 0 is the no-effect control and ±100 the full control effect; nearly all actives have a fitted effect of over 25% in size
How it was run: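 Biochemical qHTS: compounds run as interplate titrations against purified firefly enzyme, with D-luciferin and ATP each at its KM concentration. Light output recorded by CCD imaging.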

[16] = qHTS assay to identify small molecule agonists of the constitutive androstane receptor (CAR) signaling pathway - cell viability counter screen (AID 1224836); further: series mostly up to about 92 µM; on the % scale 0 is the no-effect control and ±100 the full control effect; nearly all actives have a fitted effect of over 45% in size
How it was run: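 HepG2 cells stably carrying hCAR and a CYP2B6-2.2kb reporter; 15-concentration compounds plus PK11195 (final 0.75 uM), 23 hr at 37 C/5% CO2. Viability read by CellTiter-Fluor fluorescence.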

[17] = molecular target: Nuclear receptor subfamily 1 group I member 3 (Homo sapiens) (UniProt Q14994); assay: qHTS assay to identify small molecule antagonists of the constitutive androstane receptor (CAR) signaling pathway (AID 1224838); further: on the % scale 0 is the no-effect control and ±100 the full control effect; nearly all actives have a fitted effect of over 40% in size
How it was run: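 CITCO-stimulated (50 nM final) HepG2 cells stably transfected with hCAR and CYP2B6-2.2kb luciferase were exposed to compounds at 15 concentrations for 24 h at 37 C/5% CO2. A luciferase reagent was added and luminescence recorded after 30 min.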

[18] = molecular target: Nuclear receptor subfamily 1 group I member 3 (Homo sapiens) (UniProt Q14994); assay: qHTS assay to identify small molecule agonists of the constitutive androstane receptor (CAR) signaling pathway (AID 1224839);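 further: HepG2 cells stably carrying human CAR and a CYP2B6 luciferase reporter; series mostly up to about 92 µM; on the % scale 0 is the no-effect control and ±100 the full control effect; nearly all actives have a fitted effect of over 15% in size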
How it was run: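 HepG2 cells stably co-transfected with hCAR and a CYP2B6-2.2kb luciferase reporter; compounds at 15 concentrations with 0.75 uM PK11195 present. After 24 hr at 37 C, luciferase read by ONE-Glo luminescence.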

[19] = qHTS assay to identify small molecule antagonists of the constitutive androstane receptor (CAR) signaling pathway - cell viability counter screen (AID 1224837); further: series mostly up to about 92 µM; on the % scale 0 is the no-effect control and ±100 the full control effect; nearly all actives have a fitted effect of over 45% in size
How it was run: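 In quantitative HTS format, compounds at 15 concentrations were applied to HepG2 cells double-transfected with hCAR and CYP2B6-2.2kb under 50 nM CITCO stimulation; live-cell protease activity was read after 23 hr via CellTiter-Fluor.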

Retinoic acid receptor RXR-alpha (Homo sapiens), sequence (P19793 whole entry, looked up): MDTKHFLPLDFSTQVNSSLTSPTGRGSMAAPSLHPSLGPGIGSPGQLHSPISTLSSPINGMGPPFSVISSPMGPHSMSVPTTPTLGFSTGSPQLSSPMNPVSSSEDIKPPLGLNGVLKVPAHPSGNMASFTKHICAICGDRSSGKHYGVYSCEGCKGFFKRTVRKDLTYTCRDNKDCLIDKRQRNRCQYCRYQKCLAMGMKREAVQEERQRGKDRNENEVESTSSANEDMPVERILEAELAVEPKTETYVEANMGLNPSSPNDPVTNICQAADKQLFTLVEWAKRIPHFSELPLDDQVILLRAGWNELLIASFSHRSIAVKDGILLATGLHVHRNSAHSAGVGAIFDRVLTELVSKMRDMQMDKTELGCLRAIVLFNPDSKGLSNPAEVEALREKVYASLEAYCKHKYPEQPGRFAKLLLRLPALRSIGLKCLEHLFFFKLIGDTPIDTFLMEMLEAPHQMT
Luciferin 4-monooxygenase (Photinus pyralis), sequence (P08659 whole entry, looked up): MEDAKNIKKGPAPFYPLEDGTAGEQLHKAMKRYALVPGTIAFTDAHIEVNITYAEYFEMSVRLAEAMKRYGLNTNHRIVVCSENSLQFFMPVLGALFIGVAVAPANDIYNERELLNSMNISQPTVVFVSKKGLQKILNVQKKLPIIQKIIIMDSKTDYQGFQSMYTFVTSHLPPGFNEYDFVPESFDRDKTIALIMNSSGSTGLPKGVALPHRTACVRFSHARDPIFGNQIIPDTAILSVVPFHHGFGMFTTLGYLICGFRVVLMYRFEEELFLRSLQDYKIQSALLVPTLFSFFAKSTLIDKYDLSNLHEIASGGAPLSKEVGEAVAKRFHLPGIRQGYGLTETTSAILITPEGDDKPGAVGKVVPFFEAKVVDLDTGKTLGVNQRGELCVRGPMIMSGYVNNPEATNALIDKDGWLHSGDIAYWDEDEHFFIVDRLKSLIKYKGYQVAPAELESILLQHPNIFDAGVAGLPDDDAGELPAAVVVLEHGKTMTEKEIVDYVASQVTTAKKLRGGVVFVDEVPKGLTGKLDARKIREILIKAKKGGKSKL
Nuclear receptor subfamily 1 group I member 3 (Homo sapiens), sequence (Q14994 whole entry, looked up): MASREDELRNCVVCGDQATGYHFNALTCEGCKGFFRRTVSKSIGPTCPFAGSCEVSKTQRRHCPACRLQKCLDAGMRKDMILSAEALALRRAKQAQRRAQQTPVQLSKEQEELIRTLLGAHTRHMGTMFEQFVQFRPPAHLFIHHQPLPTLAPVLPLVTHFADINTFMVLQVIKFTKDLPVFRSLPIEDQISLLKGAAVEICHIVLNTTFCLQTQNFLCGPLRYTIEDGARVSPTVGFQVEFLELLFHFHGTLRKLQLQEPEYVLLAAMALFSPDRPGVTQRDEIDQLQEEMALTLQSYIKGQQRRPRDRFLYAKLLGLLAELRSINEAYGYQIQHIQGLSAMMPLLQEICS

C[C@@H]1NC(=O)[C@@H](N)CNC(=O)[C@H](C2CCNC(N)=N2)NC(=O)/C(=C/NC(N)=O)NC(=O)[C@H](CNC(=O)C[C@@H](N)CCCN)NC1=O (stereo not given in full)
inactive: activity change, negative = cytotoxicity [1] -2.65% [at 0.55 µM] | viability change, negative = cytotoxic [2] 3.48% [at 0.628 µM] | activity, negative = cytotoxic [3] 1.55% [at 0.628 µM] | activation [4] 0.164% [at 0.628 µM] | activity, negative = cytotoxicity [5] 1.69% [at 0.349 µM] | activity change, negative = inhibition [6] 9.3% [at 0.35 µM] | viability change, negative = cytotoxic [7] 0.985% [at 0.29 µM] | activation [8] -1.11% [at 0.29 µM] | activation [9] 5.99% [at 0.29 µM] | activity change, negative = cytotoxicity [10] 9.35% [at 0.29 µM] | activity change, negative = cytotoxicity [11] 5.1% [at 0.349 µM] | activity, negative = inhibition [12] 21% [at 0.349 µM] | activation [13] 0.189% [at 0.756 µM] | viability change, negative = cytotoxic [14] -0.374% [at 0.349 µM] | activity change, negative = inhibition [15] -1.34% [at 0.435 µM] | viability change, negative = cytotoxic [16] -0.0447% [at 0.349 µM] | activity, negative = inhibition [17] -10.7% [at 0.349 µM] | activation [18] 4.38% [at 0.349 µM]

CC(C)OCCO
inactive: outcome [1] | outcome [2] | outcome [3] | Potency [4] | outcome [5] | outcome [6] | outcome [7] | Potency [8] | Potency [9] | Potency [10] | outcome [11] | outcome [12] | Potency [13] | outcome [14] | Potency [15] | outcome [16] | outcome [19] | outcome [17] | Potency [18]

Cc1nnc(C(=O)NC(C)(C)c2nc(C(=O)NCc3ccc(F)cc3)c(O)c(=O)n2C)o1
inactive: outcome [1] | outcome [2] | outcome [3] | Potency [4] | outcome [5] | outcome [6] | outcome [7] | Potency [8] | Potency [9] | Potency [10] | outcome [11] | outcome [12] | outcome [14] | Potency [15] | outcome [16] | outcome [19]
active: Potency [13] 33.5 µM

Cc1cc(C)c(N)c(Cl)c1
inactive: outcome [1] | outcome [2] | outcome [3] | Potency [4] | outcome [6] | outcome [7] | Potency [8] | Potency [9] | Potency [10] | outcome [11] | outcome [12] | Potency [13] | outcome [14] | Potency [15] | outcome [16] | Potency [18]

COc1cc(S(N)(=O)=O)cc(C(=O)O)c1OC
inactive: outcome [1] | outcome [2] | outcome [3] | Potency [4] | outcome [6] | outcome [7] | Potency [8] | Potency [9] | Potency [10] | outcome [11] | outcome [12] | Potency [13] | Potency [15] | outcome [16] | outcome [19]

O=C(O)CCCCCCCCCC(=O)O
inactive: outcome [1] | outcome [2] | outcome [3] | Potency [4] | outcome [6] | outcome [7] | Potency [8] | Potency [9] | outcome [11] | outcome [12] | Potency [13] | outcome [14] | Potency [15] | outcome [16] | outcome [19]

CCc1ccc(CC)cc1
inactive: outcome [1] | outcome [2] | outcome [3] | Potency [4] | outcome [6] | outcome [7] | Potency [8] | Potency [9] | Potency [10] | outcome [11] | outcome [12] | Potency [13] | outcome [14] | Potency [15] | outcome [16]
